Test systems include NCI-H23 lung; NCI-H226 lung; NCI-H322M lung; HOP-62 NSCLC; NCI-H460 lung; NCI-H522 lung; A549/ATCC NSCLC; 786-0 renal; COLO 205 colon; DU-145 prostate; K-562 leukemia; MALME-3M melanoma; MDA-MB-231 breast; RXF 393 renal; SF-268 CNS; SF-295 CNS; SF-539 CNS; UACC-257 melanoma; M14 melanoma.
What all share (experiment): NCI-60 one-dose screen, 48 h (100 = growth as untreated, 0 = no growth, -100 = all killed)
Conditions in all cases: 10 µM unless noted

Compounds without any hit were thinned out: in the full panel of roughly 83,000, 20% have a hit.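 Single-dose data. Exposure time 48 hours. Values below 10 considered active.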 Unmarked numbers belong to inactive results. Calls of active or inactive are those of the source.

Consider `COc1ccc(C2=NNC(c3ccc(Oc4nc5c(c(=O)n(C)c(=O)n5C)n4C)c(OC)c3)C2)cc1` (stereo unspecified), for which the growth in the assay with NCI-H23 lung is 103%; in the assay with NCI-H226 lung it was 89.7%; in the assay with NCI-H322M lung, 102%; in the assay on HOP-62 NSCLC it was 101%; with NCI-H460 lung it was 95%; with NCI-H522 lung it was 84.4%. Also, the growth with A549/ATCC NSCLC is 90.5%; with 786-0 renal, 98.7%; in the assay with COLO 205 colon it was 127%; with DU-145 prostate, 109%; in the assay on K-562 leukemia, 112%; with MALME-3M melanoma, 103%. Besides, the growth is 93.3% with MDA-MB-231 breast; 87.5% in the assay with RXF 393 renal; 93.4% in the assay on SF-268 CNS; 88.9% in the assay on SF-295 CNS; 97.8% in the assay on SF-539 CNS; 97.8% in the assay on UACC-257 melanoma. In addition, the growth in the assay on M14 melanoma was 96.9%.

As to `CC(C)(C)[Si](C)(C)OC1[C@@H](CNC(N)=O)O[C@@H](n2cnc3c(NC(=O)Nc4ccccc4)ncnc32)[C@H]1O[Si](C)(C)C(C)(C)C` (stereo partly specified), the growth is 62.4% with NCI-H23 lung; 75.9% in the assay on NCI-H226 lung; 119% in the assay on NCI-H322M lung; 78.1% in the assay with HOP-62 NSCLC; 5.08% (active) in the assay on NCI-H460 lung; 63.8% with NCI-H522 lung. Further, the growth in the assay with A549/ATCC NSCLC was 37.6%; in the assay on 786-0 renal, 58.8%; with COLO 205 colon, 9.85% (active); in the assay with DU-145 prostate, 72.6%; with K-562 leukemia, 35.2%; with MALME-3M melanoma it was 75.4%. The growth in the assay with MDA-MB-231 breast is 77.9%; in the assay with RXF 393 renal, 6.77% (active); with SF-268 CNS it was 48.3%; in the assay on SF-295 CNS, 64.7%; with SF-539 CNS, 68.1%; in the assay on UACC-257 melanoma, 78.6%. Also, the growth in the assay on M14 melanoma is 54.3%.

Take `COc1cc(C2CC(c3cccc(Nc4ccnc5cc(Cl)ccc45)c3)=NN2C=O)cc(OC)c1OC` (stereo unspecified): the growth with NCI-H23 lung is 4.02% (active); with NCI-H226 lung, 2.98% (active); in the assay on NCI-H322M lung, 32.5%; in the assay on HOP-62 NSCLC, 1.34% (active); with NCI-H460 lung, 7.22% (active); in the assay on NCI-H522 lung, -4.52% (active). Besides, the growth in the assay on A549/ATCC NSCLC was 18.4%; with 786-0 renal it was 11.3%; in the assay with COLO 205 colon it was -22.6% (active); in the assay on DU-145 prostate, -2.32% (active); with K-562 leukemia, 19.4%; in the assay on MALME-3M melanoma, -5.46% (active). Also, the growth in the assay on MDA-MB-231 breast is 6.76% (active); in the assay with RXF 393 renal, -25.1% (active); with SF-268 CNS, 25.3%; with SF-295 CNS, -11.6% (active); in the assay with SF-539 CNS, -26.3% (active); with UACC-257 melanoma, 37.6%. In the assay with M14 melanoma, the growth was -26.7% (active).

For `CCC1=CC2CN(C1)Cc1c([nH]c3ccccc13)[C@@](C(=O)OC)(c1cc3c(cc1OC)N(C)[C@H]1[C@@](O)(C(=O)OC)[C@H](OC(C)=O)[C@]4(CC)C=CCN5CC[C@]31[C@@H]54)C2` (stereo partly specified), the growth in the assay with NCI-H23 lung is 3.64% (active); in the assay with NCI-H226 lung, -1.33% (active); in the assay with NCI-H322M lung, 70%; in the assay with HOP-62 NSCLC, 19.8%; in the assay on NCI-H460 lung, 3.4% (active); in the assay with NCI-H522 lung it was -4.74% (active). Also, the growth in the assay on A549/ATCC NSCLC is 11%; in the assay on 786-0 renal, -8.81% (active); in the assay on COLO 205 colon it was -75% (active); in the assay with DU-145 prostate, -30.1% (active); in the assay on K-562 leukemia it was 17%; in the assay on MALME-3M melanoma it was 44.5%. The growth is 30.3% in the assay on MDA-MB-231 breast; 47.1% in the assay with RXF 393 renal; 17.4% in the assay with SF-268 CNS; 15.4% with SF-295 CNS; 6.49% (active) with SF-539 CNS; 59.1% with UACC-257 melanoma. Further, the growth in the assay with M14 melanoma is -36.8% (active).

Turning to `O=[N+]([O-])c1ccc(SSc2ccc([N+](=O)[O-])cc2Cl)c(Cl)c1`, the growth in the assay with NCI-H23 lung is 89%; in the assay on NCI-H226 lung, 87.5%; in the assay with NCI-H322M lung, 98.2%; in the assay with HOP-62 NSCLC, 112%; with NCI-H460 lung it was 92.2%; in the assay with NCI-H522 lung, 85.1%. Besides, the growth was 96.3% with A549/ATCC NSCLC; 102% in the assay with 786-0 renal; 127% with COLO 205 colon; 99.5% with DU-145 prostate; 77.8% with K-562 leukemia; 90.8% with MALME-3M melanoma. Moreover, the growth in the assay with MDA-MB-231 breast is 78.2%; in the assay with RXF 393 renal, 120%; in the assay on SF-268 CNS it was 103%; in the assay on SF-295 CNS, 97.2%; with SF-539 CNS it was 119%; with UACC-257 melanoma, 118%. In addition, the growth with M14 melanoma was 103%.

In the case of `CC(C)(c1ccccc1)c1cc(O)c(C(C)(C)c2ccccc2)cc1O`, the growth in the assay on NCI-H23 lung is 38%; in the assay with NCI-H226 lung it was 43.2%; with NCI-H322M lung it was 59.7%; in the assay on HOP-62 NSCLC, 63%; with NCI-H460 lung, 21.9%; in the assay on NCI-H522 lung, -2.05% (active). Besides, the growth in the assay on A549/ATCC NSCLC was 28.5%; in the assay on 786-0 renal, 30.5%; with COLO 205 colon, 17%; in the assay with DU-145 prostate it was 63.3%; with K-562 leukemia, 13%; in the assay on MALME-3M melanoma it was 48.5%. Also, the growth with MDA-MB-231 breast was -1.39% (active); with RXF 393 renal it was 63.4%; in the assay on SF-268 CNS it was 38.7%; in the assay on SF-295 CNS it was 25%; in the assay on SF-539 CNS, 50.4%; in the assay with UACC-257 melanoma, 11.3%. Also, the growth in the assay with M14 melanoma is 11.9%.

For the compound `OCCN(CCO)c1ccc2ccccc2c1`, the growth in the assay on NCI-H23 lung is 101%; in the assay on NCI-H226 lung, 103%; in the assay on NCI-H322M lung it was 93.6%; in the assay on HOP-62 NSCLC it was 90.6%; with NCI-H460 lung it was 107%; in the assay on NCI-H522 lung, 73.4%. The growth in the assay with A549/ATCC NSCLC was 97.7%; in the assay on 786-0 renal, 111%; in the assay with COLO 205 colon, 106%; with DU-145 prostate, 103%; in the assay with K-562 leukemia it was 106%; with MALME-3M melanoma, 102%. Also, the growth with MDA-MB-231 breast was 108%; in the assay with RXF 393 renal it was 125%; in the assay with SF-268 CNS it was 96.8%; with SF-295 CNS it was 98.9%; in the assay with SF-539 CNS, 96.7%; in the assay with UACC-257 melanoma it was 110%. For the same compound, the growth in the assay on M14 melanoma was 90.7%.

Turning to `CC[C@H](C)[C@H](N)C(=O)O`, the growth in the assay on NCI-H23 lung was 111%; in the assay with NCI-H226 lung it was 96.5%; with NCI-H322M lung it was 96.9%; with HOP-62 NSCLC it was 102%; with NCI-H460 lung it was 108%; in the assay with NCI-H522 lung, 101%. Further, the growth in the assay with A549/ATCC NSCLC was 103%; in the assay with 786-0 renal it was 112%; with COLO 205 colon it was 103%; with DU-145 prostate, 106%; in the assay on K-562 leukemia it was 122%; with MALME-3M melanoma, 103%. Besides, the growth with MDA-MB-231 breast is 97.7%; in the assay with RXF 393 renal, 96.8%; with SF-268 CNS it was 105%; in the assay on SF-295 CNS, 104%; in the assay with SF-539 CNS, 100%; with UACC-257 melanoma, 119%. The growth in the assay on M14 melanoma is 105%.

As for `S=C(S)Oc1cccc2cccnc12`, the growth is 106% with NCI-H23 lung; 102% with NCI-H226 lung; 95.2% in the assay with NCI-H322M lung; 110% in the assay with HOP-62 NSCLC; 107% in the assay on NCI-H460 lung; 88.9% in the assay with NCI-H522 lung. Moreover, the growth in the assay on A549/ATCC NSCLC was 98.5%; in the assay with 786-0 renal, 103%; in the assay with COLO 205 colon, 111%; in the assay on DU-145 prostate, 105%; with K-562 leukemia, 90.8%; in the assay with MALME-3M melanoma it was 90.9%. The growth in the assay with MDA-MB-231 breast was 111%; in the assay with RXF 393 renal it was 119%; in the assay with SF-268 CNS, 109%; with SF-295 CNS it was 110%; with SF-539 CNS it was 118%; with UACC-257 melanoma it was 108%. The growth with M14 melanoma is 105%.

Values taken from PubChem BioAssay (NCI).
